# Measurements: the supplement of paper PMC6555819
# Test system: VDR:RXRa (NR concentration 270 nM, RXRa partner concentration 90 nM)
# Assay: PBM binding z-score (relative to random genomic background probes); higher = stronger binding; sequences stand for … in GC…GCGATTGACAGCGTAGAATGAAGG
# Description: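 Protein-binding microarray (Agilent 4x180K custom design, double-stranded 60-nt probes: 5' GC cap, 34-nt variable region, 24-nt constant primer region; full probe sequence given). Purified or IVT nuclear receptor:RXRα heterodimers (3:1 NR:RXRα, mostly 270:90 nM) or homodimers were incubated for 1 h in PBS with 2% milk and no ligand, then detected with Alexa488 antibodies. Fluorescence from o1-orientation probes (~5 replicates averaged) was converted to z-scores against 500 random hg19 background probes. Variable regions are seed direct-repeat (DR0–DR5) sites, all their single-nucleotide variants and half-site ablations.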
row,Sequence,PBM binding z-score
1,CGTACAAGGTCAGAGAGGTCAGTGAATGCCGAGT,7.46
2,ATATGTATGTTAAGGGTCATTCAGGTTGGTTCGC,5.25
3,CCGACTGGGGCAAGGTTACCAAAACGCACAGCCA,0.129
4,CAAACTAGGTCACTGGAAGGTCAAAGTCCGCATG,5.33
5,CAAACTAGGTCAAGAGGTCATAGTCCGCTTCCCG,5.59
6,ATCTCTAGGTAACCGAGTTCAGTGAATGCCGAAC,5.27
7,CCAGACAGTTGAAAGGTAACTCAGTCTGGTACGC,0.591
8,TCTAGCAGGCCAGTGGGTCACTCAAGAGGTACGG,0.297
9,TGAATGAGGTTATAGATCAGGGAACGTGGCGTCG,1.06
10,ACTCGAAGGACAAAGGTCAGAGCTACGCCAGTGA,2.96
11,ATCTCTAGGTAAGACTCATTTCAGTGAAGAACGC,0.308
12,TCCGCTAGGTCAGTTGGTCAGCTAACGAGCTGCC,0.232
13,TAGCCTAGCTCATTGGGCCAGTATAGTACGCATC,-0.69
14,TCTCGGAGGACACGAAAGGTCACAGCTCGACATC,4.91
15,CCGAGTAGGTTATGGGGCATTCAAGCAACGGTGA,-0.183
16,CCTTACGGGACACGAGGTTATAGCACGACGAGCG,0.648
17,CCTAGCAGGACAATCTGGGTCACTCAAGGCTTGA,0.704
18,CGCACGAGGGCATGAGTTGATAGCAAATGCCGAT,1.27
19,ATCTCTAGGTAAAGATAGTCCAGTGAATGCAAAT,-0.0135
20,TCTCGGAGGACACGAAAGGTCAGAGCACGACATC,3.41

row,Sequence,PBM binding z-score
1,CCGACTGGGGCAAAAGTTACCATACTCAGTACGA,-0.267
2,AGAACGAGGGCAATGAGTTGATAGAACGGGTGGC,5.04
3,GCTCGGAGGACAAGCTCAGAGCTTTGTCCGTAGA,-0.646
4,CCTAGCAGGCCAGGGTCACTCATGCATTTCGCTT,2.14
5,CCTCACGGGTCACGAGGTTATAGCACGACGAGCG,4.79
6,TCATATAGGTAAAGGTGGAAGTCGAACGATATGA,0.368
7,CGTCAATGTTCAAGGTAACGTAACAGAAAGCAGC,0.0627
8,CGAACTAGGTCATTGACAGGACTGTGAATAGTAA,1.65
9,TCTTGTAGATCAAAGGTTAGGAAAGCCGAAGCCT,0.697
10,TCTCGGAGCACACGAAAGGTCAGAGCTCGACATC,2.26
11,AATACAGGGTCATCGTAGGCCATAGTACGCACAG,5.58
12,ATCGAAAGGTCGAGGTGCGTATAGAGAAAGGGAA,2.16
13,ATCGAAAGGTCGATGGTGAGTATACCCACCCGAA,1.78
14,CCTACTGGGCCATCAGGTCATTGAGATCAACGTT,3.41
15,CCTTACGGATCACTGACAGGTTATAGCATTTGGA,0.456
16,CATACAGGGTCAGCTAGTCCAGAGTAGGGACGGC,4.36
17,ACTATTAGTTGAGACGAGGGTAACCGATAGGTTG,0.26
18,TCTAGTTGGTCACAGAGGTCACACACGACGGGTA,6.44
19,CAAACTAGGGCAAGGTCAAAGTCGGTTTGTGCCA,4.44
20,ATCGAAAGGTCGAAGTGAGTATAGAGAAAGGGAA,2.7
